From PubChem BioAssay
TRHR enhancer = allosteric enhancers of human TRH receptor; P34981; TRHR cells, fluo-8 calcium fluorescence, EC20 TRH enhancement; enhancement, % at 2 µM; 360,000 tested, 0.66% active; AID 493056; in the data active means enhancement above about 30%; further: 0% is about no effect
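TRHR-expressing cells loaded with fluo-8 calcium dye were read kinetically (ex 480/em 530) during compound addition, then stimulated with an EC20 of TRH (10 nM final). Enhancement of the Gq-mediated intracellular calcium response was scored.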
D1 PAM = human D1 dopamine receptor positive modulation | P21728 | HEK293 TREx D1 cells, calcium flux, dopamine EC20 potentiation | potentiation, % at 10 µM | 360,000 tested, 0.036% active; in the data active means potentiation above about 30%; further: 0% is about no effect
Target sequence (P21728 whole entry, looked up): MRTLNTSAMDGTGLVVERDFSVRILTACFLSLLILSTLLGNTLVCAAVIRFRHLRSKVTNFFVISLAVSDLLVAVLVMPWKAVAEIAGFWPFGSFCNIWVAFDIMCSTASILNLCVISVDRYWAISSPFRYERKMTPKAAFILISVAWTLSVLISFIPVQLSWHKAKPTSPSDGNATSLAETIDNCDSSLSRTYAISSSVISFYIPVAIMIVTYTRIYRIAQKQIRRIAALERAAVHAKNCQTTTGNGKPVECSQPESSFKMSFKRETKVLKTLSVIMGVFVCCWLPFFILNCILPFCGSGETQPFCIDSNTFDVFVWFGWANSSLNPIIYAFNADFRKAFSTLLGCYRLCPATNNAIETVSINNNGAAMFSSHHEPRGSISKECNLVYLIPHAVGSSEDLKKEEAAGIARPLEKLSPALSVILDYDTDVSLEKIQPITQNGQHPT
D1 antag = antagonists of human D1 dopamine receptor | P21728 | activity change, negative = inhibition, % at 10 µM | 360,000 tested, 3.2% active | HEK293 TREx D1 cells, calcium flux, dopamine EC80; active compounds read low; in the data active means activity change below about -30%; further: on the % scale 0 is the no-effect control and ±100 the full control effect
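Inducible Hek293 Trex D1 cells (tetracycline, overnight, 30 C). Calcium dye 30–90 min RT. Antagonist mode: EC80 dopamine added after 180 s compound read.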
D1 ag = human D1 receptor agonism; P21728; HEK293 T-REx D1 cells, calcium flux, agonist mode; activation, % at 2 µM; 360,000 tested, 1% active; AID 504660; further: 0% is about no effect
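Agonism was scored from calcium flux recorded over 180 s (1 read/s) after pintool compound addition, following a 10-cycle baseline. Cells were inducible force-coupled HEK293 TREx D1, plated overnight at 30 C and loaded with no-wash calcium dye.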
TRHR agonist = activates the human TRH receptor; activation, % at 2 µM; P34981; TRHR cells, calcium flux fluo-8, FDSS agonist mode; AID 493084; 360,000 tested, 0.18% active; further: 0% is about no effect
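TRHR-expressing cells, plated overnight in medium with 10% serum, were loaded with fluo-8 calcium dye at room temperature. After a 10 s baseline, library compound was pin-added and calcium release was recorded kinetically (ex 480/em 530) as agonist response.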
GRP78 ERSR act = inducers of ER stress response in human glioma cells; Potency, µM, inactives show top-dose activation, hits mostly activators; U87-MG GRP78 promoter luciferase reporter, 16 h; 420,000 tested, 0.02% active; active means well fitted activation curve with a large enough effect; further: potency means the concentration at half of the fitted maximal effect; series mostly up to about 76 µM; % of control where 0% means no effect; nearly all actives have a fitted effect of over 35% in size
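Stably transfected U87-MG glioma cells carrying a GRP78-based luciferase sensor; 16 h compound incubation. Luminescence end-point read 10 min after Bright-Glo addition at room temperature.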
The depositor's hits bear a star; . = no result given; ! = a repeat was not active. Compounds with a hit are over-represented: about 4% of the library has one in this group of screens. Unless noted, no stated cut-off is given here; in the data, active means activation above about 30%; inactive means the rest.

SMILES	TRHR enhancer	D1 PAM	D1 antag	D1 ag	TRHR agonist	GRP78 ERSR act
COc1ccc(NC(=O)COC(=O)c2ncc(Cl)c(Cl)c2Cl)c(OC)c1	2	-2	-41*	0	0	1%
C[C@@H]1CN([C@@H](C)CO)C(=O)c2cc(Br)cnc2O[C@@H]1CN(C)Cc1cncnc1	.	.	.	.	.	-4%
CC(=O)N1CCC2(CC1)CCN(C(=O)Nc1cccc(C#N)c1)CC2	.	.	.	.	.	-3%
CC(=O)OCc1c(C(F)(F)F)nn(C)c1Oc1ccccc1	6	-2	-14	-1	1	-4%
CN(C)c1c(Cl)cc(/C=C/c2ccnc3ccccc23)cc1Br	.	.	.	.	.	-2%
c1ccc2c(CNCCN3CCOCC3)cccc2c1	5	-11	-32*	3	0	-1%
COc1cc(C(=O)Nc2ccc(C(C)=O)cc2)c(Br)c(OC)c1OC	-2	-3	-3	6	-1	2%
Cc1ccc(C)c(OCCCCn2cnc3ccccc3c2=O)c1	4	-6	-19	39*	-1	0%
Cc1nnc2n(-c3ccccc3)c(=O)c3c4c(sc3n12)COC(C)(C)C4	25	-3	-7	3	-1	4%
NS(=O)(=O)c1ccc(CCNC(=O)C2CCN(S(=O)(=O)c3cccc4cccnc34)CC2)cc1	-1	3	-23	2	0	-4%
COc1ccc(CCNC(=O)c2cc(-c3ccccc3O)n[nH]2)cc1OC	-3	-1	-33*	3	-1	-2%
COC(=O)c1nc(NC2=NCCCCC2)n[nH]1	-5	-2	-36*	1	0	-3%
Cc1cccc(C)c1NC(=O)CSc1nc2ccccc2c2nc(CCc3c(C)n[nH]c3C)nn12	1	0	-46*	2	0	-3%
CCOc1ccc(NC(=O)NC(C)c2c(-n3cccc3)sc3c2CCN(CC)C3)cc1 (configuration not stated)	31*	2	-7	43*	10	1%
CCC(=O)C(Cc1ccccc1)(Cc1ccccc1)CC(C)N(C)C (configuration not stated)	.	.	.	.	.	-3%
CCCCn1c(N)c(N(CC)C(=O)c2cccc(OC)c2)c(=O)[nH]c1=O	-2	-4	-31*	1	1	-5%
CN1C2CCC1/C(=C/c1cccn1C)C(=O)/C2=C\c1cccn1C	21	-4	-6	187*	-1	-3%
Cc1ccccc1-c1noc(-c2ccc(NCC3CCCO3)c([N+](=O)[O-])c2)n1 (configuration not stated)	-3	0	1	2	0	1%
CCC(SC1=NCCS1)C(=O)Nc1ccc(S(N)(=O)=O)cc1 (configuration not stated)	8	-12	-46*	8	-1	-3%
O=C(Nc1ccc(C(F)(F)F)cc1)c1ccccc1	-4	-12	-49*	1	0	4%
CCc1ccc(NC(=O)CSc2nc3n[nH]c(C)c3c(=N)n2-c2cccc(OC)c2)cc1	2	-6	2	2	0	-4%
CCn1cnnc1SCC(=O)NCC1COc2ccccc2O1 (configuration not stated)	8	1	5	2	0	-1%
CCCN1CCN(CCCNC(=O)c2cc3c(s2)-c2c(C)cccc2OC3)CC1	-2	-10	-38*!	5	0	3%
Cc1nnc(SCC(=O)N2CCN(S(=O)(=O)c3ccccc3)CC2)s1	-1	-4	-39*	1	0	-5%
Cc1ncc2c(c1CNS(=O)(=O)N(C)C)CCN(C(=O)/C=C/c1ccccc1Cl)C2	.	.	.	.	.	-2%
COc1ccccc1NS(=O)(=O)c1cccc(NC(=O)Nc2ccccc2)c1	-5	-13	-33*	8	-1	-5%
CC(C)(CO)NC(=O)c1cnn(-c2ncc3c(n2)-c2ccccc2CC3)c1C1CC1	.	.	.	.	.	6%
